Assay outcomes as filed in PubChem BioAssay.
Hits are enriched below; roughly 21% of the tested compounds scored in any of these assays.
NS1 function inh: inhibitors of influenza NS1 protein function; Potency, µM (doses to about 46.1 µM), without a hit: at the highest dose activity, positive = more growth; actives 0.4% (n = 270,000); calls by dose curve; note: potency is the fitted concentration of half-maximal effect; actives are rising curves; nearly all actives have a fitted effect of over 50% in size
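In this qHTS, NS1 from influenza A is expressed in budding yeast, where it slows growth. Cells are switched from glucose to 2% galactose medium (pH 6.0, -URA), treated with compound, and growth recovery is read at OD600.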
SARS PLP yeast: SARS-CoV PLP inhibition in yeast. Potency, µM (series often up to 32.9 µM), for the others: top-dose activity, positive = growth rescue, usual class: activators. S. cerevisiae expressing SARS-CoV PLpro, growth rescue. actives 0.19% (n = 330,000); calls by dose curve; note: potency is the fitted concentration of half-maximal effect; 0% is about no effect; nearly all actives have a fitted effect of over 55% in size
Shiga inhibitor: Shiga toxin inhibition | Vero cells, Shiga toxin protein synthesis inhibition reporter | inhibition, % at 38.7 µM | actives 9.2% (n = 290,000) | AID 2315; in the data active = inhibition mostly above about 28%, no sharp cut-off; inactive = mostly below about 43%; note: 0% is about no effect
CHX counter: counter-screen hit for Shiga toxin inhibitors, cycloheximide; AID 2314; actives 12% (n = 300,000); cell reporter, cycloheximide protein synthesis inhibition counterscreen; max response, %; in the data active = max response mostly above about 13%, no sharp cut-off; inactive = mostly below about 14%; note: read at 38.3 µM for the half of the compounds with a filed dose; 0% is about no effect
Pf growth 48h: P. falciparum growth inhibition at 48 hours (one generation); P. falciparum luciferase growth in erythrocytes, 48 h; Potency, µM (titrated, usually from 28.7 µM), inactives show at the highest dose activity change, negative = inhibition, most hits filed as inhibitors; actives 5.9% (n = 310,000); AID 504832; note: potency is the fitted concentration of half-maximal effect; % is set by controls: 0 for no effect and ±100 for the full control effect
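A one-generation exposure of luciferase-tagged malaria parasites in RPMI 1640/Albumax erythrocyte culture, 37 C and 5% CO2. Inhibition is inferred from decreased luminescence after adding detection reagent.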
Pf growth 96h: P. falciparum growth inhibition at 96 hours | P. falciparum luciferase reporter growth, 96 h | actives 6.9% (n = 320,000) | Potency, µM (series often up to 28.7 µM), for the others: at the top dose activity change, negative = inhibition, actives largely listed as inhibitors; note: potency is the fitted concentration of half-maximal effect; % is set by controls: 0 for no effect and ±100 for the full control effect
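Parasite growth measured via integrated firefly luciferase reporter in P. falciparum. Infected erythrocytes at 2% hematocrit, 0.05% parasitemia final were treated 96 hours at 37 C under 5% CO2, and luminescence was read.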
* hit, by the source's call; ? = inconclusive; . = no result given. Unless noted, calls come from the whole dose curve; as a rule, active = well fitted inhibition curve with a large enough effect; inconclusive = small, poorly fitted or top-dose-only effect, or another doubt; inactive = no such curve, though single readings can be large or run the other way.

SMILES	NS1 function inh	SARS PLP yeast	Shiga inhibitor	CHX counter	Pf growth 48h	Pf growth 96h
C=CCn1c(SCc2cc(=O)n3cc(C)ccc3n2)nnc1-c1ccc(F)cc1	-16%	5%	-3	7	-27%	5.2µM*
Cc1n[nH]c(C)c1CCC(=O)N/N=C/C=C/c1ccccc1	-5%	0%	-12	-3	-11%	31%
O=C(Nc1ncc(Cc2cccc(C(F)(F)F)c2)s1)C1CCCO1 (stereo unspecified)	?	-6%	35*	34*	97%	4%
COCCOC(=O)c1c(NC(=O)COC(=O)c2ccc(C)o2)sc(C(N)=O)c1C	.	1%	.	.	?	?
[O-]/[N+](=C\c1ccco1)c1ccc(Cl)cc1	-7%	-13%	82*	61*	?	?
O=C(NCCC1=CCCCC1)C1CCN(S(=O)(=O)c2ccccc2C(F)(F)F)CC1	.	2%	.	.	10µM*	?
Cc1ccc(C)c(N2CCN(C(=O)Cc3ccc(NC4=NC5CS(=O)(=O)CC5S4)cc3)CC2)c1 (stereo unspecified)	6%	4%	-9	-1	-2%	?
COc1ccc(OCCC(=O)Nc2nccs2)cc1	-2%	1%	21	13	3%	12%
Cc1occc1C(=O)N/N=C/c1cccnc1	4%	-11%	75*	25*	50%	24%
Cc1ccc2nc3sc(=O)sc3nc2c1	.	.	14	6	.	.
CCc1cccc(CC)c1NC(=O)CN1CCN(c2ccccc2)CC1	-18%	7.1µM*	-28	-5	-19%	-1%
O=C(COC(=O)c1ccc(O)cc1)NCCC1=CCCCC1	.	0%	5	8	1%	-11%
COc1ccc2cc(C(=O)NCc3ccco3)c(=Nc3ccc(C(=O)O)cc3)oc2c1	-6%	-6%	112*	55*	10µM*	?
CC(C)c1ccc(N(C(=O)c2snc(C(N)=O)c2N)C(C(=O)NCC2CCCO2)c2ccc(N(C)C)cc2)cc1 (stereo unspecified)	19%	?	-4	-7	?	10%
CN1CCC(N(C)C(=O)/C=C/c2cn(-c3ccccc3)nc2-c2cccs2)CC1	.	3%	-22	3	5.9µM*	?
COc1cc2cnc(CCO[C@H]3CCCCO3)cc2cc1OC	.	4%	.	.	.	.
COc1ccc(CNC(=S)Nc2ccccc2)cc1	?	23%	21	7	?	13µM*
Cn1c2c(c(=O)n(C)c1=O)C(c1cc3c(cc1Br)OCO3)CC(=O)N2 (stereo unspecified)	-9%	-3%	4	3	21%	9.3µM*
Cc1ccc(S(=O)(=O)/N=C2/C=C(Sc3ncn[nH]3)C(=O)c3ccccc32)cc1	-31%	-75%	51	33*	1.5µM*	16%
Cn1nnnc1SCc1ccc(C(=O)Nc2nccs2)cc1	-1%	-10%	51*	37*	67%	.
CCCC(C(=O)NC(C)(C)CC)N(Cc1ccco1)C(=O)CNS(=O)(=O)c1ccccc1 (stereo unspecified)	-1%	0%	20	-1	?	?
COc1ccc2c(C(=O)CCl)c[nH]c2c1	-64%	9%	2	-3	15µM*	?
CCSc1nc2ccccc2n1C(=O)/C=C/c1ccc(OC)c(OC)c1	4%	7%	-1	13*	1%	27%
COc1cc(OC)c2c(-c3ccccc3)cc(=O)oc2c1C(CCN1CCOCC1)c1ccc2c(c1)OCO2 (stereo unspecified)	.	9%	-2	19	.	.
COc1ccc(NC(=O)c2c(N)cnn2C)cc1	-3%	-1%	25	18*	43%	?
SMILES	NS1 function inh	SARS PLP yeast	Shiga inhibitor	CHX counter	Pf growth 48h	Pf growth 96h
O=C(COc1ccc(Br)cc1)NCc1cn2ccccc2n1	0%	-1%	-5	-4	-4%	5%
c1ccc(Cn2nnnc2C(c2ccncc2)N2CCOCC2)cc1 (stereo unspecified)	-3%	6%	-6	-2	15%	0.74µM*
CCN1C(=O)/C(=C/c2ccc(C)s2)NC1=S	-8%	?	8	18	8%	.
C=CC#CC[N+]1(CC#Cc2ccccc2)CCOCC1	0%	-12%	10	3	5.9µM*	4.1µM*
COC(CN(C(=O)CCl)C(C(=O)NC1CCCCC1)c1ccccc1C)OC (stereo unspecified)	-4%	-13%	-6	-3	15µM*	?
Cc1nn(Cc2ccc(F)cc2)c(C)c1NC(=O)CCCn1nc([N+](=O)[O-])cc1C	.	2%	2	-5	7%	8%
CN(Cc1ccco1)C(=O)Cn1ncc2c([nH]c3ccccc32)c1=O	-3%	5%	-6	-3	-8%	9.3µM*
Cn1c(C=O)c(C#Cc2ccccc2)c2ccccc21	.	-1%	.	.	12µM*	?
Cc1ccccc1N=C1Nc2ccccc2CS1	-10%	3%	122*	29*	165%	438%
Cc1cccc(OCCSc2nc3ccccc3n2CC(=O)O)c1	4%	0%	.	2	11%	?
COc1ccc(C2=C(Nc3ccc(F)cc3)c3ccccc3C2=O)cc1	4%	-2%	-19	-3	-2%	39%
Cc1[nH]c2ccccc2c1C(=O)CSc1n[nH]c(N)n1	.	2%	-19	-4	-1%	47%
Cn1nnc2cc(C(=O)Nc3ccc(Cl)cc3)ccc21	1%	5%	36	13	32%	101%
Cc1ccc(-n2c(CNc3ccc(F)cc3)nnc2SCC(N)=O)cc1	-2%	6%	-26	-5	-20%	?
Cc1cnc(C(=O)OCC(=O)c2c[nH]c3ccccc23)cn1	.	-2%	.	.	13µM*	?
COC(=O)c1cc(NC(=O)Cc2cc(OC)c(OC)c(OC)c2)cc(C(=O)OC)c1	.	0%	-7	1	-10%	?
CCOc1cc(-c2nccc3cc(OC)c(OC)cc23)cc(OCC)c1OCC	6%	-5%	-2	-2	10µM*	11µM*
CC1=C(C(=O)OC2CCCCC2)C(c2ccccc2)NC(=O)N1 (stereo unspecified)	16%	3%	-5	4	8%	9.3µM*
